Laboratory results published in PubChem BioAssay AID1159580 (chemical genetic matrix, 2015).
The whole screen tested about 5,500 compounds, of which about 2,000 (36%) were called active. About 18% were inconclusive and are not listed. Cut-off read from the data, not from the text of the source: active = normalized growth mostly below about 0.91 (no sharp cut-off); inconclusive = no clear call, values can overlap the other calls; inactive = mostly above about 0.92. Some of the results follow.

Experiment: chemical genetic growth profiling, strain panel (AID 1159580);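 note: tested at 20 µM; growth read once vehicle control cultures reached saturation at 30 °C; 1 = growth at the plate median or of vehicle wells; lower values mean less growth of the strain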
Conditions: S. cerevisiae deletion strains, growth OD

Measured: normalized growth

Cn1cnc(CCN)c1
inactive: locus YAL013W, strain DEP1, active compounds read low 1.01 | locus YAL040C, strain CLN3, active compounds read low 0.999 | locus YCL061C, strain MRC1 (second series), active compounds read low 0.995 | locus YDR363W, strain ESC2, active compounds read low 0.979 | locus YER002W, strain NOP16, active compounds read low 0.98 | locus YGR078C, strain PAC10, active compounds read low 1.01 | locus YGR229C, strain SMI1, active compounds read low 1.01 | locus YJR075W, strain HOC1, active compounds read low 1.01 | locus YMR263W, strain SAP30, active compounds read low 1 | locus YNL153C, strain GIM3, active compounds read low 1 | locus YNL175C, strain NOP13, active compounds read low 0.986 | locus YNL197C, strain WHI3, active compounds read low 0.992 | locus YNL224C, strain SQS1, active compounds read low 0.983 | locus YNL322C, strain KRE1, active compounds read low 1.01 | locus YOR083W, strain WHI5 (second series), active compounds read low 0.99
